Common to all, as to assay: DAPPL (digital affinity profiling via proximity ligation, sequencing); 10 mM Tris-HCl pH 7.5, 50 mM NaCl, 1 mM DTT, 4% glycerol, room temperature, 30 min; GST-TFs on glutathione beads, 16-mer random dsDNA library, 0.1% formaldehyde crosslink after washing; high values mean tight binding
Details in all cases: protein: recombinant; tags: N-terminal GST; dsDNA, one strand shown

One assay deals with T1, FLI1 (Homo sapiens, UniProt Q01543 1-452).
T1 sequence: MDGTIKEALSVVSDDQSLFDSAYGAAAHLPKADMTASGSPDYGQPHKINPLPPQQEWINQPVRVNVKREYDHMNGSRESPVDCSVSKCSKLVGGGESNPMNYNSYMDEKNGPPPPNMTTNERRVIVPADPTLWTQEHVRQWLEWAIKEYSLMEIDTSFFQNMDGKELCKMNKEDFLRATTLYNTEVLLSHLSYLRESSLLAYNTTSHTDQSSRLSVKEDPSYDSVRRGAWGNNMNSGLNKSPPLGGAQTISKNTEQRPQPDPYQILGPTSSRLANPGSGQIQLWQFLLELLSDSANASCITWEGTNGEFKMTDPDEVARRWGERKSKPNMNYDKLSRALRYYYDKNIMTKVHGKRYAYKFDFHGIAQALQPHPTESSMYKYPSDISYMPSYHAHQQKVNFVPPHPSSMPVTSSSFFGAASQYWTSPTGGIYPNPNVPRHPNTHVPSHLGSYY
Put shortly:
(§1)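 Binding signal is defined as a hexamer's read frequency for one factor over its frequency for the tag-only sample. To obtain reads, GST-fused human transcription factors were expressed in yeast, captured on glutathione beads, barcoded with DNA and pooled with that sample. Pools met 200 nmole of a 16-mer random double-stranded DNA library in Tris/NaCl/DTT/glycerol buffer for 30 min at room temperature before washing, 0.1% formaldehyde crosslinking, proximity ligation (BsaI/T4 ligase, 1 h, 37 °C), PCR and Illumina NextSeq500 sequencing.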

The next assay deals with T2, ELK1 (Homo sapiens, UniProt P19419 1-428).
T2 sequence: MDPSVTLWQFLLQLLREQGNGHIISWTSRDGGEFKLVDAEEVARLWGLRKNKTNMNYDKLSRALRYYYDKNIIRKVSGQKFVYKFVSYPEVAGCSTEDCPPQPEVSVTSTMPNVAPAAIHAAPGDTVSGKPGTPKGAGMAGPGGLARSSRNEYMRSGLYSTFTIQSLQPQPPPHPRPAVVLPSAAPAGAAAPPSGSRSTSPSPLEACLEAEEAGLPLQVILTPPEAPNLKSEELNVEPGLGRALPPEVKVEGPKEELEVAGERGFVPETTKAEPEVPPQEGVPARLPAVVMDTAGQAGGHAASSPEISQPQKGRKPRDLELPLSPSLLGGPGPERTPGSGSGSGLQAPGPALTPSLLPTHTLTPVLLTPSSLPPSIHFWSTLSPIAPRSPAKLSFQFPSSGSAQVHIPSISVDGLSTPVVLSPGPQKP
The gist of the method: as §1

The target of a further assay is T3, GABPA (Homo sapiens, UniProt Q06546 1-454).
T3 sequence: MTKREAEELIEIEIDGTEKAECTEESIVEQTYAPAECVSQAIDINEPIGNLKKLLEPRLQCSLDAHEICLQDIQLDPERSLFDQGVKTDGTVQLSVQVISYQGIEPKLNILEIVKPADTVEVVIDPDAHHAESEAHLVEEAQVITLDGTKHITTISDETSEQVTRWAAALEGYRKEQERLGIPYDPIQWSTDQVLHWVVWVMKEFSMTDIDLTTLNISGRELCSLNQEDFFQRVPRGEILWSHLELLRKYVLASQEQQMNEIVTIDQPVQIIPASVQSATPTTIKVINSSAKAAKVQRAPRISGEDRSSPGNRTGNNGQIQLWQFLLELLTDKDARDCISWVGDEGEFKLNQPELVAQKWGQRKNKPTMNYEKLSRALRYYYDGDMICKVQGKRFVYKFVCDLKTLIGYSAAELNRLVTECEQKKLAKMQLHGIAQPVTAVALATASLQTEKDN
Put shortly:
as §1

The target of another assay is T4, ERG (Homo sapiens, UniProt P11308 1-479).
T4 sequence: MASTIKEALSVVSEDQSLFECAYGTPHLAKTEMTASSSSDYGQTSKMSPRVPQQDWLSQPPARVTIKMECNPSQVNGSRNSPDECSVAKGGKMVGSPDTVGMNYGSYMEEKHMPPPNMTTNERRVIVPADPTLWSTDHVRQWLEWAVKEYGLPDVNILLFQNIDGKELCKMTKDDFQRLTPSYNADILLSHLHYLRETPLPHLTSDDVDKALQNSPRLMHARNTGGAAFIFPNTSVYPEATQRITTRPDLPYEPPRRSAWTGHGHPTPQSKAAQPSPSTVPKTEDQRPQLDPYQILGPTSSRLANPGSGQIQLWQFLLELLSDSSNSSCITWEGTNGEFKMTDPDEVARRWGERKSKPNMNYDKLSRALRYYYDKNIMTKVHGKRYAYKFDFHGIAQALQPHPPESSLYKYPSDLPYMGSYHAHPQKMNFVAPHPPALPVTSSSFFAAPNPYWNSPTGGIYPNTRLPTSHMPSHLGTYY
The gist of the method:
as §1

The target of the next assay is ELF1 (Homo sapiens, UniProt P32519 1-619). Put shortly:
as §1

The target in a further assay is T5, EHF (Homo sapiens, UniProt Q9NZC4 1-300).
T5 sequence: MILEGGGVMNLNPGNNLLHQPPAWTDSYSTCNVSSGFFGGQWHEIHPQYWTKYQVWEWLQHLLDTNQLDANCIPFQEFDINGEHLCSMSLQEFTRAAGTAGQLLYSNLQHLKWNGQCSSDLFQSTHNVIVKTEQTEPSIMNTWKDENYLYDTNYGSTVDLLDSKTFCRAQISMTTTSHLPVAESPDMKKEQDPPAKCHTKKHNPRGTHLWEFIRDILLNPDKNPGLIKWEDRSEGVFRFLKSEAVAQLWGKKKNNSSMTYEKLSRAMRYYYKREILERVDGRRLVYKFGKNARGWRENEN
The gist of the method:
as §1

A further assay concerns the target SPI1 (Homo sapiens, UniProt P17947 1-270). Put shortly:
as §1

The target of a further assay is SPIB (Homo sapiens, UniProt Q01892 1-262). Put shortly:
as §1

The next assay deals with T6, ELK3 (Homo sapiens, UniProt P41970 1-407).
T6 sequence: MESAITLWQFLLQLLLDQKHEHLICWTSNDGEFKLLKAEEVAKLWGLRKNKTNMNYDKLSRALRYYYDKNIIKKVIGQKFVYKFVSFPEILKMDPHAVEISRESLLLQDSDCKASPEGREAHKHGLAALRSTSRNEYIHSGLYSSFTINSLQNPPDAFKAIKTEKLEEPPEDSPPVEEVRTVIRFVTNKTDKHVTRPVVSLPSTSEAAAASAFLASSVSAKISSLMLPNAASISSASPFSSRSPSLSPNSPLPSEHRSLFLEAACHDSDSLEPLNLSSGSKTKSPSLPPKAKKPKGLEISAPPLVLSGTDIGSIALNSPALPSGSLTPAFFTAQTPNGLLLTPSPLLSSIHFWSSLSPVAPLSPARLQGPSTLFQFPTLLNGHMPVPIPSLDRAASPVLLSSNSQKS
The gist of the method: as §1

ELF1, sequence (P32519 whole entry): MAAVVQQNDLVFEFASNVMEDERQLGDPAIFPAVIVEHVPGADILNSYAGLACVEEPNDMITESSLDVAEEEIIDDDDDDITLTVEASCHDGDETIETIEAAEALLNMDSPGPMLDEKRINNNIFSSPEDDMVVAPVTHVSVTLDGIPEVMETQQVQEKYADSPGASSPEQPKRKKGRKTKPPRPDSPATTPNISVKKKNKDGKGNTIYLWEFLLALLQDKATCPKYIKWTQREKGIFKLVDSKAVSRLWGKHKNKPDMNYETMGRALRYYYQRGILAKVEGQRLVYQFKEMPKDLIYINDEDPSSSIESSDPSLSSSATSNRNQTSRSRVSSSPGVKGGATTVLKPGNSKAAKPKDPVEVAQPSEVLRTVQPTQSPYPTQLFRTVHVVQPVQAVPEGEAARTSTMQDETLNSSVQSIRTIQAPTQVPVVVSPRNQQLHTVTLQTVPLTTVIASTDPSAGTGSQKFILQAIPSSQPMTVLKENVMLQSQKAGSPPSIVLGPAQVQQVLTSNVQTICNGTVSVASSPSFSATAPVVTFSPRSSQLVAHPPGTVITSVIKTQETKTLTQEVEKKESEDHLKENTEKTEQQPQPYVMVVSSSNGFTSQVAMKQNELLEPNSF
SPIB, sequence (Q01892 whole entry): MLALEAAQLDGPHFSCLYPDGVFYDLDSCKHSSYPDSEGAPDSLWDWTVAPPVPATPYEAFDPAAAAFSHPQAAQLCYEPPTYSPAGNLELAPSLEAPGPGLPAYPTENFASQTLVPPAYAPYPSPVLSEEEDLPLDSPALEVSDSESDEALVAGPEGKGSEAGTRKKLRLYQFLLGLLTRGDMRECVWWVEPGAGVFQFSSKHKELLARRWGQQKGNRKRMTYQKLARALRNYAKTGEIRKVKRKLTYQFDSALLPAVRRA

In the case of TATGTT, the binding signal with FLI1 was 1.25 fold enrichment (6-mer frequency, TF over GST control); with ELK1, 1.23 fold enrichment (6-mer frequency, TF over GST control); in the assay with GABPA it was 1.22 fold enrichment (6-mer frequency, TF over GST control); with ERG, 1.19 fold enrichment (6-mer frequency, TF over GST control); with ELF1, 1.23 fold enrichment (6-mer frequency, TF over GST control); with EHF, 1.23 fold enrichment (6-mer frequency, TF over GST control). The binding signal with SPI1 was 1.2 fold enrichment (6-mer frequency, TF over GST control); with SPIB, 1.12 fold enrichment (6-mer frequency, TF over GST control); with ELK3 it was 1.19 fold enrichment (6-mer frequency, TF over GST control).
Regarding AAGCAT, the binding signal with FLI1 was 1.09 fold enrichment (6-mer frequency, TF over GST control); in the assay with ELK1, 1.09 fold enrichment (6-mer frequency, TF over GST control); with GABPA it was 1.14 fold enrichment (6-mer frequency, TF over GST control); with ERG, 1.13 fold enrichment (6-mer frequency, TF over GST control); with ELF1, 1.09 fold enrichment (6-mer frequency, TF over GST control); with EHF, 1.06 fold enrichment (6-mer frequency, TF over GST control). The binding signal is 1.06 fold enrichment (6-mer frequency, TF over GST control) with SPI1; 1.14 fold enrichment (6-mer frequency, TF over GST control) with SPIB; 1.04 fold enrichment (6-mer frequency, TF over GST control) with ELK3.
In the case of ACTTCA, the binding signal is 1.43 fold enrichment (6-mer frequency, TF over GST control) in the assay with FLI1; 1.41 fold enrichment (6-mer frequency, TF over GST control) with ELK1; 1.45 fold enrichment (6-mer frequency, TF over GST control) in the assay with GABPA; 1.4 fold enrichment (6-mer frequency, TF over GST control) in the assay with ERG; 1.42 fold enrichment (6-mer frequency, TF over GST control) in the assay with ELF1; 1.35 fold enrichment (6-mer frequency, TF over GST control) with EHF. Further, the binding signal with SPI1 is 1.45 fold enrichment (6-mer frequency, TF over GST control); with SPIB, 1.47 fold enrichment (6-mer frequency, TF over GST control); in the assay with ELK3, 1.44 fold enrichment (6-mer frequency, TF over GST control).
For CGATTT, the binding signal was 1.23 fold enrichment (6-mer frequency, TF over GST control) in the assay with FLI1; 1.08 fold enrichment (6-mer frequency, TF over GST control) in the assay with ELK1; 1.08 fold enrichment (6-mer frequency, TF over GST control) in the assay with GABPA; 1.17 fold enrichment (6-mer frequency, TF over GST control) in the assay with ERG; 1.09 fold enrichment (6-mer frequency, TF over GST control) in the assay with ELF1; 1.26 fold enrichment (6-mer frequency, TF over GST control) with EHF. The binding signal with SPI1 is 1.09 fold enrichment (6-mer frequency, TF over GST control); with SPIB, 1.1 fold enrichment (6-mer frequency, TF over GST control); with ELK3, 1.04 fold enrichment (6-mer frequency, TF over GST control).
In the case of TACTAC, the binding signal in the assay with FLI1 is 1.29 fold enrichment (6-mer frequency, TF over GST control); in the assay with ELK1, 1.35 fold enrichment (6-mer frequency, TF over GST control); with GABPA, 1.31 fold enrichment (6-mer frequency, TF over GST control); with ERG it was 1.24 fold enrichment (6-mer frequency, TF over GST control); with ELF1 it was 1.39 fold enrichment (6-mer frequency, TF over GST control); with EHF it was 1.36 fold enrichment (6-mer frequency, TF over GST control). For the same sequence, the binding signal with SPI1 was 1.2 fold enrichment (6-mer frequency, TF over GST control); with SPIB, 1.41 fold enrichment (6-mer frequency, TF over GST control); in the assay with ELK3 it was 1.2 fold enrichment (6-mer frequency, TF over GST control).
Take TAGTTA: the binding signal in the assay with FLI1 is 1.19 fold enrichment (6-mer frequency, TF over GST control); with ELK1, 1.2 fold enrichment (6-mer frequency, TF over GST control); with GABPA, 1.2 fold enrichment (6-mer frequency, TF over GST control); with ERG it was 1.12 fold enrichment (6-mer frequency, TF over GST control); with ELF1, 1.11 fold enrichment (6-mer frequency, TF over GST control); in the assay with EHF it was 1.12 fold enrichment (6-mer frequency, TF over GST control). The binding signal is 1.09 fold enrichment (6-mer frequency, TF over GST control) with SPI1; 1.19 fold enrichment (6-mer frequency, TF over GST control) with SPIB; 1.12 fold enrichment (6-mer frequency, TF over GST control) in the assay with ELK3.
As to AGCTTC, the binding signal is 1.64 fold enrichment (6-mer frequency, TF over GST control) with FLI1; 1.86 fold enrichment (6-mer frequency, TF over GST control) with ELK1; 1.71 fold enrichment (6-mer frequency, TF over GST control) with GABPA; 1.83 fold enrichment (6-mer frequency, TF over GST control) with ERG; 1.66 fold enrichment (6-mer frequency, TF over GST control) in the assay with ELF1; 1.83 fold enrichment (6-mer frequency, TF over GST control) with EHF. The binding signal was 1.74 fold enrichment (6-mer frequency, TF over GST control) with SPI1; 1.78 fold enrichment (6-mer frequency, TF over GST control) with SPIB; 2.06 fold enrichment (6-mer frequency, TF over GST control) with ELK3.
